Inconclusive results are not listed. A number with no mark means an inactive call. Activity calls are given as the source filed them. Calls follow the shape of the dose curve; as a rule, active = well fitted cell-killing curve with a large enough effect; inconclusive = small, poorly fitted or top-dose-only effect, or effect the other way; inactive = no such curve, though single readings can be large or run the other way.
Assay: Viability qHTS for spleen associated tyrosine kinase inhibitor (SYKi) drug resistant MV4-11 cells (AID 1963824); also: nearly all actives have a fitted effect of over 35% in size
Details: SYKi-resistant MV4-11 viability, CellTiter-Glo, 72 h; series mostly up to 45 µM; viability, % of control: at the top concentration
Procedure, shortened: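 CellTiter-Glo luminescence, read 10 min after reagent addition, reports viability after a 72 hr compound exposure. Cells are an MV4-11 line made resistant to SYK inhibition, seeded at 500 per well onto compound-containing plates.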
Potency is read from the fitted curve at half-maximal effect.

Row | Compound | Potency | viability, % of control
1 | Cc1nc2sccn2c(=O)c1CCN1CCC(=C(c2ccc(F)cc2)c2ccc(F)cc2)CC1 | 11.9 µM (active) | 
2 | COc1ccccc1-c1nc(SCC(=O)Nc2ccc(C)c(C)c2)n[nH]1 | 16.4 µM (active) | 
3 | O=C1CCCC2=C1C(c1ccncc1Br)N=C(Nc1nc3ccccc3o1)N2 (stereo not given) | 18.4 µM (active) | 
4 | C/C(=C\C(=O)C(C)C1CCC2C3=C(CCC21C)C1(C)CCC(=O)C(C)(C)C1(O)CC3)C(C)(C)O (stereo not given) | 10 µM (active) | 
5 | CC[C@H]1OC(=O)[C@H](C)[C@@H](O[C@H]2C[C@@](C)(OC)[C@@H](O)[C@H](C)O2)[C@H](C)[C@@H](O[C@@H]2O[C@H](C)C[C@H](N(C)C)[C@H]2O)[C@@](C)(O)C[C@@H](C)[C@@H]2N[C@@H](COCCOC)OC([C@H]2C)[C@]1(C)O |  | 83.2%
6 | CC(=O)OC1CC2C3(C)CCC(OC(=O)CC(=O)O)C(C)(C)C3CCC2(C)C2(C)CCC(C3(C)CCC(=O)O3)C12 (stereo not given) | 6.32 µM (active) | 
7 | C=CC(=O)N1CCN(C(=O)CNc2cc(I)c(Cl)cc2O)CC1 | 6.51 µM (active) | 
8 | COc1cc(N2CCC(N3CCN(C)CC3)CC2)ccc1Nc1ncc(Cl)c(-c2c[nH]c3ccccc23)n1 | 0.0116 µM (active) | 
9 | COc1ccc(C[C@H]2COC(=O)[C@@H]2Cc2ccc(O[C@@H]3O[C@H](CO)[C@@H](O)[C@H](O)[C@H]3O)c(OC)c2)cc1OC | 1.42 µM (active) | 
10 | COc1c2c(c(C)c3c1C(=O)OC3)OC1(C)CC(O)C34OC(OC)(OC3(C)C)C(O)CC4(C)C1C2 (stereo not given) |  | 90.7% [at 17.3 µM]
11 | C#C[C@]1(O)CC[C@H]2[C@@H]3CCC4=C/C(=N/O)CC[C@@H]4[C@H]3CC[C@@]21CC | 25.9 µM (active) | 
12 | CCC[C@@H]1C[C@@H](C(=O)N[C@@H]([C@H]2O[C@H](SC)[C@H](O)[C@@H](O)[C@@H]2O)[C@@H](C)O)N(C)C1 |  | 108%
13 | C=C[C@]1(C)C[C@H](O)[C@H]2C(=C)C(=O)O[C@@H]2[C@H]1C(=C)CO | 14.6 µM (active) | 
14 | Cc1c[nH]c2nc(Nc3ccc(N4CCN(C)CC4)c(F)c3)nc(-c3cccc(CC#N)c3)c12 | 0.0059 µM (active) | 
15 | COc1ccc([C@@]2(O)c3c(ccc(CC=C(C)C)c3O)NC(=O)[C@@H]2OC)cc1 | 14.3 µM (active) | 
16 | COc1ccccc1Oc1c(NS(=O)(=O)c2ccc(C)cn2)nc(-c2ccncc2)nc1OC |  | 79.1%
17 | CC(C)(C)c1ccc(S(=O)(=O)Nc2ccc(Cl)cc2C(=O)c2cc[n+]([O-])cc2)cc1 | 20.6 µM (active) | 
18 | Cn1nccc1-c1ccccc1Oc1ccc(S(=O)(=O)Nc2nccs2)cc1C#N | 13 µM (active) | 
19 | CNc1nc(Nc2ccc(C(=O)N3CCOCC3)cc2OC)nc2[nH]cc(Cl)c12 | 6.51 µM (active) | 
20 | CC[C@H](C(=O)Nc1ccccc1N1CCCC1)c1ccccc1 | 23.1 µM (active) | 
21 | CC1=CC2/C=C(\C)CCC3OC(C)(C)OC3CCC(=O)C23C(=O)NC(CC(C)C)C3C1C (stereo not given) | 7.96 µM (active) | 
22 | CC(C)n1nc(C#Cc2ccccc2)c2c(N)ncnc21 | 8.2 µM (active) | 
23 | CCNC(=O)Nc1ccc(-c2nc3c(c(N4CCOCC4C)n2)CCN(C2COC2)C3)cc1 (stereo not given) | 1.16 µM (active) | 
24 | CS(=O)(=O)Nc1ccc2oc3c(OC(F)F)ccc(C(=O)Nc4c(Cl)cncc4Cl)c3c2c1 | 23.1 µM (active) | 
25 | CCCCCC1CC1CC1CC1CCCCCCCC(=O)O (stereo not given) |  | 92.5% [at 17.3 µM]
26 | O=[N+]([O-])c1ccc(-[n+]2nc(-c3ccccc3)nn2-c2ccc(I)cc2)cc1 |  | 57.5%
27 | COC(=O)[C@]1(C)CCC[C@@]2(C)C(=O)CC[C@H]3C(=O)C=C(CC[C@@H]21)C3O (stereo not given in full) |  | 91.2%
28 | COc1ccc(Oc2cc(C)c(-c3csc(NC(=O)c4ccncc4)n3)c(C)c2)cc1 | 0.092 µM (active) | 
29 | OCC(Cc1ccccc1)Nc1nc(Oc2ccc3c(c2)CCC3)nc2c1ncn2Cc1ccc(-c2ccccc2)cc1 (stereo not given) | 7.31 µM (active) | 
30 | CC1CC(O)C2(OC1=O)OC1C(O)C3C4CCC5CC(OC6OC(CO)C(O)C(O)C6OC6OC(C)C(O)C(O)C6O)CCC5(C)C4CCC3(C)C1C2C (stereo not given) |  | 80.7% [at 17.3 µM]
